Reference: the supplement of paper PMC11732987, “Enantioselective OTUD7B fragment discovery through chemoproteomics screening and high-throughput optimisation” (Communications Chemistry, 2025)

Columns and labels:
Test in all cases: log2 ratio of Biotin-Ahx-Ub-VS probe labelling (fragment/DMSO); higher = less target engagement (more negative = stronger competition), active = hit call of the paper (q ≤ 0.05, log2 ratio ≤ -1)
Conditions in all cases: compound concentration: 200 uM; treatment time: 3 h
USP42 = biological target: T1, USP42 (UniProt Q9H9J4)
T1 sequence (whole entry): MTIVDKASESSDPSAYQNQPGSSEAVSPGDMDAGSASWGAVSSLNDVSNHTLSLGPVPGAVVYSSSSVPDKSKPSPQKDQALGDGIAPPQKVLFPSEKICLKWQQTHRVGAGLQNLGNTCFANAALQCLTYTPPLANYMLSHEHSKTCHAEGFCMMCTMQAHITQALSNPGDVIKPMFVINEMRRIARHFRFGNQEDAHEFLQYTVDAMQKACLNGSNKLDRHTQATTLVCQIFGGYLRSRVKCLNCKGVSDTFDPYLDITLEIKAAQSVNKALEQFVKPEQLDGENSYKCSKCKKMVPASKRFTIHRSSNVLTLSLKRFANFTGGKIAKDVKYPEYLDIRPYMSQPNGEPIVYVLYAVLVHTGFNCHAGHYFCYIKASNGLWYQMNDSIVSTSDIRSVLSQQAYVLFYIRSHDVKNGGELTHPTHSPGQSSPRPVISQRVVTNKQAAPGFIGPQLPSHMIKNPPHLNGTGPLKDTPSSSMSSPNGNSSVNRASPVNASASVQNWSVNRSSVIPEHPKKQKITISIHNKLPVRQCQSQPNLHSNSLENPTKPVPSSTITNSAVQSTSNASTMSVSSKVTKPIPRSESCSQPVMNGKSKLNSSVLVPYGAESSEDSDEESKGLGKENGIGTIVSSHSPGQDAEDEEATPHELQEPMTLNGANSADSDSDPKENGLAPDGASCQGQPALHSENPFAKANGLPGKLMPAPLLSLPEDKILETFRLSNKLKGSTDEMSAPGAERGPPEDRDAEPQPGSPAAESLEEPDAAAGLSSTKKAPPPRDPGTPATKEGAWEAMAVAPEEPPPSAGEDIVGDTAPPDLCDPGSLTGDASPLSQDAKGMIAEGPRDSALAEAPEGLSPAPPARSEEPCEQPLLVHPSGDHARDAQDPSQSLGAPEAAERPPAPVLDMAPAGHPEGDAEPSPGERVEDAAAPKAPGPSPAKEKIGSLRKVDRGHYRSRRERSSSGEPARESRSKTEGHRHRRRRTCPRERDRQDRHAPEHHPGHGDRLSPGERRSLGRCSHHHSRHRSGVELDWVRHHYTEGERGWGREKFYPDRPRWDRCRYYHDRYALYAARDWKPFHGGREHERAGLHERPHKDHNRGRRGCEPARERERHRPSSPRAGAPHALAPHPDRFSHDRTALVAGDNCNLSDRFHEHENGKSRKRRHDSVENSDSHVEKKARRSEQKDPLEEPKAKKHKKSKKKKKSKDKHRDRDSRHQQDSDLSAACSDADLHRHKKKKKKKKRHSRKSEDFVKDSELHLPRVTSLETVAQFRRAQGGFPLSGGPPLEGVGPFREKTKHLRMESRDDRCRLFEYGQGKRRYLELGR
Summary of the method: (§1)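 Using Biotin-Ahx-Ub-VS at 0.5 µM final for 1 h, DUBs were labelled in HEK293T lysate (495 µg per sample) that had first been treated in triplicate with fragment at 200 µM or vehicle for 3 h. NeutrAvidin enrichment, LysC and trypsin digestion and diaPASEF LC-MS/MS followed. Spectronaut label-free quantities were global-median-normalised. Values are average log2 fragment/vehicle ratios by unpaired t-test, using proteins with ≥2 unique peptides.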

USP46 = USP46 (UniProt P62068)
Summary of the method: as §1

USP47 = biological target: T2, USP47 (UniProt Q96K76)
T2 sequence (whole entry): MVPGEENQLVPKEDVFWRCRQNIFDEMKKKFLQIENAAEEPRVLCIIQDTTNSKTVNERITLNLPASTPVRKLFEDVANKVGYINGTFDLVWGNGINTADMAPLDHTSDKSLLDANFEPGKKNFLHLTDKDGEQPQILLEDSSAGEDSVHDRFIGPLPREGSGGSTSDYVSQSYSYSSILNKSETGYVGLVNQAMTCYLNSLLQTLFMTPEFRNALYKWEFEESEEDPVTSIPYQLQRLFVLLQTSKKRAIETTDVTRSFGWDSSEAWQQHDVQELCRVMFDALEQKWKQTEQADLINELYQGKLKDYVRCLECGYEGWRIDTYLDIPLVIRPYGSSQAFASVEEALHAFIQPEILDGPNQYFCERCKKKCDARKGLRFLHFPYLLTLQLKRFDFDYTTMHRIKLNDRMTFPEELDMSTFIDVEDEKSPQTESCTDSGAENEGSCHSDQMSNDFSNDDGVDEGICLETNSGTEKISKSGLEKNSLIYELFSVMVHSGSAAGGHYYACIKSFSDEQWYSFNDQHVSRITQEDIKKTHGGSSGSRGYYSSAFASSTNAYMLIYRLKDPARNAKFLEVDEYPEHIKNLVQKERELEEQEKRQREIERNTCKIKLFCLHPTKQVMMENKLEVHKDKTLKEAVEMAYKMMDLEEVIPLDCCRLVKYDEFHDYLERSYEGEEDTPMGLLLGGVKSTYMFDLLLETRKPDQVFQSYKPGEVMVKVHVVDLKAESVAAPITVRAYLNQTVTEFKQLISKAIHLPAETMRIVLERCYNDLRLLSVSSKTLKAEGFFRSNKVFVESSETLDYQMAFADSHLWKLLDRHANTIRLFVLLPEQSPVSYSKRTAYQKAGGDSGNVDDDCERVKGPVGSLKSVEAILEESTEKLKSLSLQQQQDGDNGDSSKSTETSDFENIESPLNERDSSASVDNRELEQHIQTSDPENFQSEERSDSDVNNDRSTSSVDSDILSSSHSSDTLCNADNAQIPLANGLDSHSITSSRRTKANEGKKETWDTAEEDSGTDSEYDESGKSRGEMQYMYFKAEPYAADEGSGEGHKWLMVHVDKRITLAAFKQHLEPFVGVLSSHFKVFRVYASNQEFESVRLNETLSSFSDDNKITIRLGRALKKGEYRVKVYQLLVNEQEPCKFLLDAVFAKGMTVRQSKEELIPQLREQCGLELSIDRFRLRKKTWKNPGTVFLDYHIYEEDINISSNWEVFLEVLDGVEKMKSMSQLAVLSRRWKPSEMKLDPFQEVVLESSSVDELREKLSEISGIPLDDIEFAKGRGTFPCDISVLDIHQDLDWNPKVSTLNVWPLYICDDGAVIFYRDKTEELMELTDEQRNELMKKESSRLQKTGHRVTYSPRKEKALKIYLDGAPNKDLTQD
Summary of the method: as §1

USP48 = biological target: T3, USP48 (UniProt Q86UV5)
T3 sequence (whole entry): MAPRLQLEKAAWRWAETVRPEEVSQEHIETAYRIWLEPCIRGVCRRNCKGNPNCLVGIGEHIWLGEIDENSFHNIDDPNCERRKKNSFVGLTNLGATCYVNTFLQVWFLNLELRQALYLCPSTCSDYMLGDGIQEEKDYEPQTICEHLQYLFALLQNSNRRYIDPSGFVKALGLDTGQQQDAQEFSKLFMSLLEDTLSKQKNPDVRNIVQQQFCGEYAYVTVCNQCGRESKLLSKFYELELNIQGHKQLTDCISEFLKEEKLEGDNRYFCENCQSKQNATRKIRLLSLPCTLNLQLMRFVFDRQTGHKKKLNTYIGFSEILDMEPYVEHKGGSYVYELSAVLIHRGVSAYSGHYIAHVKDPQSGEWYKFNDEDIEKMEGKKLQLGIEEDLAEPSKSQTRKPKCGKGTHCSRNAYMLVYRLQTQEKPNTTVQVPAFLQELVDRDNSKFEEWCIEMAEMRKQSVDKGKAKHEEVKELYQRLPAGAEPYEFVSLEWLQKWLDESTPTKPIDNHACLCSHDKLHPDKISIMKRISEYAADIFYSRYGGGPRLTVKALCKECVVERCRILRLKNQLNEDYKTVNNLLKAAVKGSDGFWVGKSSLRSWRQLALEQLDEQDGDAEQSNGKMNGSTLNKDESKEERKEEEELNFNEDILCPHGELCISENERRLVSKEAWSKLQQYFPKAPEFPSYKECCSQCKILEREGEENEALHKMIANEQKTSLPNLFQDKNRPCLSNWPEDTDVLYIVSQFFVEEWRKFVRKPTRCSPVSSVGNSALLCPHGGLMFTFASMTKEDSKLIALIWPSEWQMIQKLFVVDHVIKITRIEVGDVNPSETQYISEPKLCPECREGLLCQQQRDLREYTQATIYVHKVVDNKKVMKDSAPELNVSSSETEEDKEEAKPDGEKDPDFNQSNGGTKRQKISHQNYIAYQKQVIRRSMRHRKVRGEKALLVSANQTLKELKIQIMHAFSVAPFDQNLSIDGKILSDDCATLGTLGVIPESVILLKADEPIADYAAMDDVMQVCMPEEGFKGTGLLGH
Summary of the method: as §1

USP5 = biological target: T4, USP5 (UniProt P45974)
T4 sequence (whole entry): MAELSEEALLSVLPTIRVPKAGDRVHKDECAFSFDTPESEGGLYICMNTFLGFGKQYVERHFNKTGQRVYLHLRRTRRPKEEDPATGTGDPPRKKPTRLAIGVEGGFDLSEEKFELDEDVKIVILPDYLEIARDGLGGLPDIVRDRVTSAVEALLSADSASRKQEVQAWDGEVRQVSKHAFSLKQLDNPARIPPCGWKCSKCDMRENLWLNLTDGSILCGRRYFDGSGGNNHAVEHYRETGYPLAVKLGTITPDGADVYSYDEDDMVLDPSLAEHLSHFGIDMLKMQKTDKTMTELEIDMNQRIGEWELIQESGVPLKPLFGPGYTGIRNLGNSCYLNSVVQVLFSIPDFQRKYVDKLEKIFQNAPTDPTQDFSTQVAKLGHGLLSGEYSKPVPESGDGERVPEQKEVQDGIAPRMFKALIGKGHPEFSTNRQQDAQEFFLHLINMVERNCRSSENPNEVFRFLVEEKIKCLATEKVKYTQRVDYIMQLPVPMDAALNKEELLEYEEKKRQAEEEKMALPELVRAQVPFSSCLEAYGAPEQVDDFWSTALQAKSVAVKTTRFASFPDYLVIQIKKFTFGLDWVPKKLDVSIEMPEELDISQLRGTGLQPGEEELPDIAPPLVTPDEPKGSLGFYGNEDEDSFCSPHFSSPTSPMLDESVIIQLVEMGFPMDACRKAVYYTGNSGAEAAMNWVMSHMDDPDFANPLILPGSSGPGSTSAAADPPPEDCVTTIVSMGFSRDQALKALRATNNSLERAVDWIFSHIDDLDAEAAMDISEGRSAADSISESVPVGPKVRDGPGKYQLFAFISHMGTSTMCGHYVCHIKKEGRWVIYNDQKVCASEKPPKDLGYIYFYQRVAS
Summary of the method: as §1

USP54 = USP54 (UniProt Q70EL1)
Summary of the method: as §1

USP7 = USP7 (UniProt Q93009)
Summary of the method: as §1

USP8 = biological target: T5, USP8 (UniProt P40818)
T5 sequence (whole entry): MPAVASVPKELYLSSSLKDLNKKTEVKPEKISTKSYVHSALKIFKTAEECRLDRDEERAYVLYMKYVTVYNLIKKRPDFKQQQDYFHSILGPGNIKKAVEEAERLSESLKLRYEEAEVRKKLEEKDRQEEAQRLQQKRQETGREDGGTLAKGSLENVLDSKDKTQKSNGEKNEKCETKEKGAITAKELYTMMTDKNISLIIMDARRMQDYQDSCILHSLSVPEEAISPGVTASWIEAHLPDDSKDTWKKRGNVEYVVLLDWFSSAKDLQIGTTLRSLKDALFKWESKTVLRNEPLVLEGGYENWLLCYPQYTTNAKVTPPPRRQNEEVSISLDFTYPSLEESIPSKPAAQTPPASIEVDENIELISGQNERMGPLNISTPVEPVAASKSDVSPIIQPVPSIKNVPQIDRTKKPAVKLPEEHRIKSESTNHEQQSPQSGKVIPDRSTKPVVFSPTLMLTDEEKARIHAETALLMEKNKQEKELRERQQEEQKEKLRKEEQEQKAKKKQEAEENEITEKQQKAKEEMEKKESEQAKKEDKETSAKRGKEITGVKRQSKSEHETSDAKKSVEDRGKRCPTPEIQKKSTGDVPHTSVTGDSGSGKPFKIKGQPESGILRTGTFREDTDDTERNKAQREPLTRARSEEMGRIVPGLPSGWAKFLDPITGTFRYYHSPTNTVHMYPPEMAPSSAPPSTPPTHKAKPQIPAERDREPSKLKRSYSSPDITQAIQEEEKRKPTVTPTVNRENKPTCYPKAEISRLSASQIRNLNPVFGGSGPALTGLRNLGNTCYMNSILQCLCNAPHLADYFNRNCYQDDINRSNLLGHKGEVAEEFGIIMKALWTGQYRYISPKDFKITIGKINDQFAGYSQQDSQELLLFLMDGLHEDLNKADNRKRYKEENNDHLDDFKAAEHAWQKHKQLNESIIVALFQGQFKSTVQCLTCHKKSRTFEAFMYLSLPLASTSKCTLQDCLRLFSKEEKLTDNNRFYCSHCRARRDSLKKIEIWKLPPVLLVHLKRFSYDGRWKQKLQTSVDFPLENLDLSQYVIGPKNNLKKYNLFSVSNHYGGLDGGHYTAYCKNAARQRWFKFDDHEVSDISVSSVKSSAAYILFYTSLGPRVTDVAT
Summary of the method: as §1

USP9X = USP9X (UniProt Q93008)
Summary of the method: as §1

UniProt O00487 = biological target: UniProt O00487
Summary of the method: as §1

Measured: log2 ratio of Biotin-Ahx-Ub-VS probe labelling

Sequence of USP9X (Q93008 whole entry): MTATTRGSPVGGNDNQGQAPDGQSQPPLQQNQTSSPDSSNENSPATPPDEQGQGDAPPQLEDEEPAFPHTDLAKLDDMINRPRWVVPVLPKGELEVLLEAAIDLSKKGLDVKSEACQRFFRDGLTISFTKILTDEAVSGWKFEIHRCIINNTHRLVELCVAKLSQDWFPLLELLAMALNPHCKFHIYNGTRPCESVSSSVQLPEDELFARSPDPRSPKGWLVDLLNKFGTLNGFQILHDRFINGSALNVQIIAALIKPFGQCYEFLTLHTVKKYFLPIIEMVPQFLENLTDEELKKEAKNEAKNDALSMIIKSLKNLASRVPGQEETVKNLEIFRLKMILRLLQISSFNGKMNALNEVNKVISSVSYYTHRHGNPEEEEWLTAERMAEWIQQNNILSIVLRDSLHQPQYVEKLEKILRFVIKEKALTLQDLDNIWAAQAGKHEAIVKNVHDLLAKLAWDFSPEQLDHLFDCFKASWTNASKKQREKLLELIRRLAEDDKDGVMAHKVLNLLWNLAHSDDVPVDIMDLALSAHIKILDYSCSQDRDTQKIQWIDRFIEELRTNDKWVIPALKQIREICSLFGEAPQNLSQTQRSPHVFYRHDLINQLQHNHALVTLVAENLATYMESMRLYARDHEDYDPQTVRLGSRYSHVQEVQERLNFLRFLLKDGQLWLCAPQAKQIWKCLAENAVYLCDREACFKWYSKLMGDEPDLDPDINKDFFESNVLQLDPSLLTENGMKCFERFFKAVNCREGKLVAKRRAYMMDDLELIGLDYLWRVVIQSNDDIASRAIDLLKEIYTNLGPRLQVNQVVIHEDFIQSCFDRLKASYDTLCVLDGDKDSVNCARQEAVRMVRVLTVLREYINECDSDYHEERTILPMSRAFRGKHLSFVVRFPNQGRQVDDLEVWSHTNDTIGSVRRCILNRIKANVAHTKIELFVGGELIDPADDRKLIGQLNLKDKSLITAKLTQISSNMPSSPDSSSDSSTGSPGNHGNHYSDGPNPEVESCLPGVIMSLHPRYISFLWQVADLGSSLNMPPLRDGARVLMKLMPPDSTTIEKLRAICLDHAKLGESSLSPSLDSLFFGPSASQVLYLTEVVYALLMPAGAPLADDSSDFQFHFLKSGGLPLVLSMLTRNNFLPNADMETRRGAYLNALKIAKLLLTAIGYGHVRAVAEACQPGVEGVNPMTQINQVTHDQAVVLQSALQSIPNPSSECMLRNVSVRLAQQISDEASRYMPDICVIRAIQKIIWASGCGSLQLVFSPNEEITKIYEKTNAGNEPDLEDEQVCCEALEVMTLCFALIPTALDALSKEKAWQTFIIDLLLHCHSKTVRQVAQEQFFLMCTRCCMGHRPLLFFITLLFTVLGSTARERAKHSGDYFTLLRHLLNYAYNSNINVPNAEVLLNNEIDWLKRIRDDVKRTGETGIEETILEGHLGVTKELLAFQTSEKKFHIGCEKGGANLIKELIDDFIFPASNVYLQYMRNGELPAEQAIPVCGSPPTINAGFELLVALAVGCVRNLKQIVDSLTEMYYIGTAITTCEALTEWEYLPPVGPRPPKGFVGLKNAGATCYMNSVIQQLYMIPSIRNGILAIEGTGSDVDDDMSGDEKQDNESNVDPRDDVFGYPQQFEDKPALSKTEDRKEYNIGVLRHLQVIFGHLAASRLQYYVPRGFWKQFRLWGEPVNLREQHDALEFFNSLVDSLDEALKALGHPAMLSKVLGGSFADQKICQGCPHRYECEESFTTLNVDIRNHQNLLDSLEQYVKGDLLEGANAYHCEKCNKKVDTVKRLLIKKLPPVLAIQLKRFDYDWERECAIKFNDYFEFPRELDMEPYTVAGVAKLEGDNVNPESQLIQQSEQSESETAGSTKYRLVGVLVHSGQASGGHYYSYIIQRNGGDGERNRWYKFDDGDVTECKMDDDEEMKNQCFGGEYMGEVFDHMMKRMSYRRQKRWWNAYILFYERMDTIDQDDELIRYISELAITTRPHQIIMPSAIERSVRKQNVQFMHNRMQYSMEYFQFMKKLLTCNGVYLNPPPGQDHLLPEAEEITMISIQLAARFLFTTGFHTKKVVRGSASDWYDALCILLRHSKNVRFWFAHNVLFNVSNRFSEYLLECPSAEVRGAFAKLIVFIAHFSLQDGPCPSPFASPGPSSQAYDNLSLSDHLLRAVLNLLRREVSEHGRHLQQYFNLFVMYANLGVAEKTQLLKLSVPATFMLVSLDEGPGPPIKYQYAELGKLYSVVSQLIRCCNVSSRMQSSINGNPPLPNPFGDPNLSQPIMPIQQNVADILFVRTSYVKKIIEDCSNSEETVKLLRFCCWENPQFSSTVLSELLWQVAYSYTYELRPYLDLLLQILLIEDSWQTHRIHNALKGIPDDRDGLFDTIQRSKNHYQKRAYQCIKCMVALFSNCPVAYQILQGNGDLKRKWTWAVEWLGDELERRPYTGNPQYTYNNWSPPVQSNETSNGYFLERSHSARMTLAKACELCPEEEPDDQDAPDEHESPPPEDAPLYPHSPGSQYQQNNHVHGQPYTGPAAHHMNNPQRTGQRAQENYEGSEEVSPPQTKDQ
Sequence of USP46 (P62068 whole entry): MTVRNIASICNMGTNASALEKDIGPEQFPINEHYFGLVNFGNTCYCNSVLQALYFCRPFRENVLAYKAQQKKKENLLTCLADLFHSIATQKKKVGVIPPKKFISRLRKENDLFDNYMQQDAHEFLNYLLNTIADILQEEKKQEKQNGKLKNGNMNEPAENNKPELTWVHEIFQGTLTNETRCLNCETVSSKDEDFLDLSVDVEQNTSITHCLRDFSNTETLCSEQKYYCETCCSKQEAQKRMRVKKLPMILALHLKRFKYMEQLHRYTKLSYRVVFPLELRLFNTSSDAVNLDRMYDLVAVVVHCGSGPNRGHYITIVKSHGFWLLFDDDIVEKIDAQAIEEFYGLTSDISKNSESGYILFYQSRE
Sequence of UniProt O00487 (O00487 whole entry): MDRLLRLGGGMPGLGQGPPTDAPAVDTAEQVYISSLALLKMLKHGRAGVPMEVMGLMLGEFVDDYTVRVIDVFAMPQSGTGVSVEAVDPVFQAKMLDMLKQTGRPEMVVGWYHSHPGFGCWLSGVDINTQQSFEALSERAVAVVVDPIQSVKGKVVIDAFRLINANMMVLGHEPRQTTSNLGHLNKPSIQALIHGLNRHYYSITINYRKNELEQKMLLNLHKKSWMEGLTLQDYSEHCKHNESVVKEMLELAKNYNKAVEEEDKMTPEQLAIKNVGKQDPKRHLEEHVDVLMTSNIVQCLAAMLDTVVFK
Sequence of USP54 (Q70EL1 whole entry): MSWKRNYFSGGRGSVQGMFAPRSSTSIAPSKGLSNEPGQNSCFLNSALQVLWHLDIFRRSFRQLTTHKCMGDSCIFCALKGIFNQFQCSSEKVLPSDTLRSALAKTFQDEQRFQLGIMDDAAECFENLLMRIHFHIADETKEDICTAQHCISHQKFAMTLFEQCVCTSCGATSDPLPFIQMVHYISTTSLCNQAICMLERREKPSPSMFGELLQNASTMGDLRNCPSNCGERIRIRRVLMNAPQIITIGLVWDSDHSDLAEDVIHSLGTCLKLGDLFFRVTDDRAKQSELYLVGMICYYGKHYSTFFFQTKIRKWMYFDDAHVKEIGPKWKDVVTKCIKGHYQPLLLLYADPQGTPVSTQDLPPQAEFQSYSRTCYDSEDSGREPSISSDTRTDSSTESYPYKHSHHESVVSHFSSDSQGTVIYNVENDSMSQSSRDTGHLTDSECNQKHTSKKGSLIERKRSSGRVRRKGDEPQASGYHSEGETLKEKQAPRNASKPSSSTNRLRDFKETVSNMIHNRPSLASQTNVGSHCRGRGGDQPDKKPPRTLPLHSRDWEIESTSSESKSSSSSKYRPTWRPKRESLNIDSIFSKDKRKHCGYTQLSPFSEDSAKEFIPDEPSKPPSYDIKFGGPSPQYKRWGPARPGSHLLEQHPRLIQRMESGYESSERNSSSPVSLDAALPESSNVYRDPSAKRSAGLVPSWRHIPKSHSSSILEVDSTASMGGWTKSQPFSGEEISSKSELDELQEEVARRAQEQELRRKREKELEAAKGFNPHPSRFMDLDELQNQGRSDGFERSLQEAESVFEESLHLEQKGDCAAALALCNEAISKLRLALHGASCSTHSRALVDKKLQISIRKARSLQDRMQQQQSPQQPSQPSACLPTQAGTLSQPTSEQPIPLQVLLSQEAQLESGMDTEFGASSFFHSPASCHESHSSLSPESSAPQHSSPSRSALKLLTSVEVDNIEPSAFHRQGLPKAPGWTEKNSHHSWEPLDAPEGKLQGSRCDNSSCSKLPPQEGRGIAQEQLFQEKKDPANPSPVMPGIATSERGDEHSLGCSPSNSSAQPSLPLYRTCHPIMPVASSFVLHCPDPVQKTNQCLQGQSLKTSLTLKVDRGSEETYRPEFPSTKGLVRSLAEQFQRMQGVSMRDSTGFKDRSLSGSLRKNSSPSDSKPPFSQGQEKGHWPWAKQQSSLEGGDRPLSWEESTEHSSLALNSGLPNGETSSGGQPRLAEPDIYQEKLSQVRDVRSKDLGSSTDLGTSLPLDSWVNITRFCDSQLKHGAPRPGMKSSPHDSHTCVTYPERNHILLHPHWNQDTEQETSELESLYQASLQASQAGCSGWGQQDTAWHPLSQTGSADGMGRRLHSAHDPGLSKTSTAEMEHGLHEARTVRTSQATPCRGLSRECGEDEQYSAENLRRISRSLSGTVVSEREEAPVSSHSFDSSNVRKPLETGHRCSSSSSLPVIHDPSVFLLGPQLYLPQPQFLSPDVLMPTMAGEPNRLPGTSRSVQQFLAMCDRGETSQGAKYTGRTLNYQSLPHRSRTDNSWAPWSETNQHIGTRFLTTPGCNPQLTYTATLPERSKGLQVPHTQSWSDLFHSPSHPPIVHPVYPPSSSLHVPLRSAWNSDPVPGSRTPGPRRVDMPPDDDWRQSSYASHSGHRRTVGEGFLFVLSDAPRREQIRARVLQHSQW

Cc1ccc(N2CCC(NC(=O)CCl)C2=O)cc1 (stereo not given)
inactive: USP42 -0.0605 | USP46 0.123 | USP47 -0.186 | USP48 0.139 | USP5 0.412 | USP54 0.213 | USP7 -0.0706 | USP8 0.0227 | USP9X -0.0231 | UniProt O00487 -0.129

O=C(O)C1Cc2ccccc2CN1C(=O)CCl (stereo not given)
inactive: USP42 -0.449 | USP46 -0.111 | USP47 -0.301 | USP48 -0.543 | USP5 -0.0229 | USP54 0.788 | USP7 -0.333 | USP8 -0.283 | USP9X -0.449 | UniProt O00487 -0.262
